Data on 53 molecules can be found in paper PMC4336329 (PLoS ONE, 2015).

Each structure is given as a SMILES string. Out of some 310,000 compounds screened, about 14,000 (4.5%) showed an effect of 50% or more. Effects have a minus sign here. Many of the other results were omitted from the sample, so strong results are more common in it than they were.
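Also: peak tail current of the secondary pulse compared with the same well before compound.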

The target of the assay is human ether-à-go-go-related gene (hERG) potassium channel (human, UniProt Q12809). As to the kind of experiment: primary screen, population patch clamp on CHO cells stably expressing hERG; higher = less effect of the substance.
Chain of human ether-à-go-go-related gene (hERG) potassium channel (Q12809 whole entry, looked up): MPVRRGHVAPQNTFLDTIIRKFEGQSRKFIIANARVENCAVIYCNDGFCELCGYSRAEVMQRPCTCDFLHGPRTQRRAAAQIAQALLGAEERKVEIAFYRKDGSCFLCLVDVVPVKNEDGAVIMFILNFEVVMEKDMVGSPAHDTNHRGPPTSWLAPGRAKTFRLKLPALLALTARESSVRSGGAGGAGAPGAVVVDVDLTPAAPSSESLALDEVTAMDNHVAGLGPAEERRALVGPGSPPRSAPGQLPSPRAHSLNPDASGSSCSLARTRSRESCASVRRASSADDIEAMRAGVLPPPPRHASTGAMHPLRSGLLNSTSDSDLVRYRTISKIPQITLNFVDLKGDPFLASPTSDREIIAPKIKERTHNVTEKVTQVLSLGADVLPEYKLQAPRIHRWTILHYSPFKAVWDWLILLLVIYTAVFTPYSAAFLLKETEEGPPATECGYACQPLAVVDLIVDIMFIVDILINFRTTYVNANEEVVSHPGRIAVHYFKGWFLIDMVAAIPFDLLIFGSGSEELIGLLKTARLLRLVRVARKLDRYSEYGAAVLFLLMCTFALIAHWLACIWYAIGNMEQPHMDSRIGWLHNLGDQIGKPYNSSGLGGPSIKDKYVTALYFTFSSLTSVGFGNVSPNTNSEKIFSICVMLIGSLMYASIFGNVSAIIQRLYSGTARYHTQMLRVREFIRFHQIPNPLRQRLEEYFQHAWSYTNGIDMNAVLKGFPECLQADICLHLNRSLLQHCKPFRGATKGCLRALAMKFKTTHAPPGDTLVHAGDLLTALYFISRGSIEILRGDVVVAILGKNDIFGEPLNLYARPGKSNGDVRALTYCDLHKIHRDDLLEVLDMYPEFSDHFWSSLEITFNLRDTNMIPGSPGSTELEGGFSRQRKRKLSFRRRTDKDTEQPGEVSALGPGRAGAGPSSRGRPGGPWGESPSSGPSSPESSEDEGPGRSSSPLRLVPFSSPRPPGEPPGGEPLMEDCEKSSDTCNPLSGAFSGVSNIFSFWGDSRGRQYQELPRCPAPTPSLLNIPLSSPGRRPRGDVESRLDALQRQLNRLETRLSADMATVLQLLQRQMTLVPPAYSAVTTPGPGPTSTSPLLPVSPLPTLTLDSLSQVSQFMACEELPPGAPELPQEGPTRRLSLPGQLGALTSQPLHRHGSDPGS
For the molecule `COc1ccc(CNC(=O)C2C3C=CC4(CN(Cc5cccnc5)C(=O)C24)O3)cc1` (centres unmarked), the “hERG current change (%, negative = inhibition) at 10uM” value is on record as -16.2%.
Under `Cc1ccc(N2CC(NC(=O)C(=O)c3c(C)[nH]c4ccccc34)CC2=O)cc1C` (centres unmarked) stands -10.1%; under `CCC(=O)N1CCc2cc(S(=O)(=O)CCC(=O)N3CCN(c4ccc(F)cc4)CC3)ccc21`, -2.82%; under `CC(C)(C)c1ccc(-n2ncc3c2CCCC3NC(=O)c2csnn2)cc1` (centres unmarked), 1.88%.
The value for `O=c1c2ccccc2nc(/C=C/c2ccc(Br)cc2)n1CCO` was 2.81%; that for `Cc1cc(Cl)cc(C)c1OCCNCc1ccccc1.O=C(O)C(=O)O` was -3.66%.
The value for `O=C(COc1ccc(S(=O)(=O)N2CCOCC2)cc1)N1CCc2ccccc2C1` was -55.9%; that for `Cc1ccc(NC(=O)Cn2ncc3c([nH]c4ccccc43)c2=O)cc1Cl` was 21.4%.
As to `Cc1c(-c2ccccc2)cn2c1-c1ccc(C)n1CC2`, the “hERG current change (%, negative = inhibition) at 10uM” value is -0.42%.
Under `CCCn1c(SCC(=O)Nc2ccc3c(c2)OCCO3)nnc1-c1ccco1` stands -66.1%; under `CCCCC(=O)N1CCCC(c2nc3c(nnn3Cc3cc(C)ccc3C)c(=O)[nH]2)C1` (centres unmarked), -52.2%.
The value for `CCOc1cccc(CN2CCCC(C(=O)c3cc(Cl)ccc3OC)C2)c1O` (centres unmarked) was -64.3%; that for `COc1ccc(CC(C#N)(CO)c2nc3ccccc3[nH]2)cc1` (centres unmarked) was -7.12%.
Under `CN1CCN(CC(=O)Nc2ccc(Oc3ccccc3)cc2)CC1` stands -47.5%; under `COc1ccc(-c2cc(=O)oc3cc(OCC(C)=O)ccc23)cc1`, -74.6%; under `Cc1ccc(NNC(=O)C(O)(c2cccc(C(F)(F)F)c2)c2cccc(C(F)(F)F)c2)cc1`, -7.55%.
In the case of `O=C(OCC#Cc1c(COC(=O)c2ccccc2)nnn1Cc1ccccc1)c1ccccc1`, the “hERG current change (%, negative = inhibition) at 10uM” value was 5.67%.
The value for `O=C(c1ccc([N+](=O)[O-])o1)N1CCN(c2nc3c(F)cc(F)cc3s2)CC1` was -54.7%; that for `CCS(=O)(=O)N1CCN(c2ccnc3cc(Cl)ccc23)CC1` was -73.2%.
Under `O=C(Nc1ccc(C(=O)N2CCN(c3ccc(F)cc3)CC2)cc1)C1=CSCCO1` stands -38.1%; under `O=C(Nc1ccccc1)N1CCN(CCc2ccccc2)CC1`, -14.5%; under `CCC(C)(C)n1nnnc1C(C(C)C)N1CCSCC1` (centres unmarked), -61.6%.
Take `O=C(CCCC(=O)N(CC(=O)NC1CCCCC1)Cc1ccc2c(c1)OCO2)Nc1ccccn1`: the “hERG current change (%, negative = inhibition) at 10uM” value was -54.3%.
Under `COc1ccc(Cl)cc1N1CCN(CCNC(=O)Nc2ccccc2C)CC1` stands -40.1%; under `CCOC(=O)c1sc(NC(=O)CSc2ncn(-c3ccccc3)n2)nc1C`, 7.23%.
On to `CC1(C)Cc2cccc(OCC(=O)N3CCN(c4ccc(F)cc4)CC3)c2O1`, for which the “hERG current change (%, negative = inhibition) at 10uM” value is on record as -69.5%.
The value for `CCOC(=O)c1ccc(N=Cc2nc3ccccc3n2C)cc1` was 7.61%.
The value for `C/C(=C1\SC(N2CCOCC2)=NC1=O)c1ccccc1` was -12.5%; that for `S=C1NCN(CCc2ccccc2)CN1Cc1ccccc1` was 14.8%; that for `COc1ccc(NC(=O)CSC2=C(C#N)C(c3ccco3)C3=C(CCCC3=O)N2)c(OC)c1` (centres unmarked) was -33.2%.
The value for `COc1ccc(CCC(C)N(C)Cc2ccccc2)cc1` (centres unmarked) was -34.8%.
Consider `COc1cc2c(cc1OC)C(C(=O)N1CCN(c3ccccn3)CC1)C(c1cccs1)N(C)C2=O` (centres unmarked), for which the “hERG current change (%, negative = inhibition) at 10uM” value is -38%.
Under `COC(=O)c1ccc(OCCn2cnc3ccccc3c2=O)cc1` stands -11.2%; under `CCCOc1ccc(C2c3c(oc4cc(C)c(C)cc4c3=O)C(=O)N2CCCN(C)C)cc1OCC` (centres unmarked), 7.65%; under `CC(=O)c1ccc(NCC(=O)N2CCN(S(=O)(=O)c3ccccc3)CC2)cc1`, -5.61%.
The value for `COc1ccc2c(c1)CCc1sc(NC(=O)c3ccc(C)cc3)nc1-2` was 10.9%; that for `Nc1c(C(=O)c2ccccc2)sc2nsc(SCCN3CCOCC3)c12` was 18.1%; that for `Cc1ccc(OCC(=O)Nc2oc(-c3ccccc3)c(-c3ccccc3)c2C#N)cc1` was 17.7%.
Take `CCOc1ccccc1N1CC(C(=O)Nc2ccccc2N2CCOCC2)CC1=O` (centres unmarked): the “hERG current change (%, negative = inhibition) at 10uM” value came to 12.5%.
For the molecule `CC(=O)c1cccc(NC(=O)COC(=O)CCc2ccc(S(=O)(=O)N3CCOCC3)cc2)c1`, the “hERG current change (%, negative = inhibition) at 10uM” value is recorded as 6.05%.
The value for `O=C(O)[C@@H](c1ccccc1)N1Cc2ccccc2C1=O` was 17.2%; that for `CCCC(=O)Nc1ccc(Cl)c(NC(=O)c2ccc([N+](=O)[O-])cc2Cl)c1` was -51.2%; that for `Cc1ccc(C)c(Cn2cnc3c(nnn3-c3ccc(F)cc3)c2=O)c1` was -2.53%.
Under `O=S(=O)(c1ccc(Oc2ccc(S(=O)(=O)N3CCOCC3)cc2)cc1)N1CCOCC1` stands 9.29%.
Under `O=C(CNC(=O)c1ccc(Br)o1)NNC(=O)c1ccc(Br)cc1` stands -35.6%; under `COC(=O)c1sccc1NC(=O)Nc1ccccc1C`, 9.22%; under `O=C(CCn1cccc1)Nc1ccc(OC(F)(F)F)cc1`, 2.32%.
With `CCOc1ccccc1CN1CCN(Cc2ccc3cc(F)ccc3n2)CC1CCO` (centres unmarked), the “hERG current change (%, negative = inhibition) at 10uM” value is listed as -65.7%.
As to `Cc1cc(C)c2nc(N(CCCN(C)C)C(=O)c3ccc4c(c3)CCCC4)sc2c1.Cl`, the “hERG current change (%, negative = inhibition) at 10uM” value is -3.72%.
For the molecule `Cc1ccc(OCC(=O)OC(C)CN2CCCCC2)cc1.Cl` (centres unmarked), the “hERG current change (%, negative = inhibition) at 10uM” value is 12.2%.
Take `COc1ccc2nc(/N=C/c3c(O)n(-c4cccc(Cl)c4)c(=O)[nH]c3=O)sc2c1`: the “hERG current change (%, negative = inhibition) at 10uM” value is 2.53%.
The value for `S=C(NCCSCc1c(Cl)cccc1Cl)Nc1ccccc1` was -3.31%; that for `Cc1ccc2[nH]c(=O)c(-c3nc4ccccn4c3NCc3ccco3)cc2c1` was -12.3%.
